In the library only some 11% were active in any assay of this set; here they are far more common.
BAZ2B inh: qHTS Assay for Inhibitors of BAZ2B. Bromodomain adjacent to zinc finger domain protein 2B (Homo sapiens), Q9UIF8. AlphaScreen BAZ2B-H3K14Ac peptide displacement. Potency, µM (highest dose often 114 µM), for the others: at the top dose activity change, negative = inhibition, hits mostly inhibitors. 4.4% of 360,000 active; note: % is set by controls: 0 for no effect and ±100 for the full control effect; nearly all actives have a fitted effect of over 60% in size
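AlphaScreen luminescence quantifies BAZ2B engagement of H3K14Ac peptide; the protein and biotinylated peptide are both at 50 nM final, buffer PBS pH 7.4 with 0.01% Tween-20, all steps at room temperature.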
VDR inh: Inhibitors of the vitamin D receptor (VDR): qHTS. VDR-SRC2-3 peptide fluorescence polarization, 2 h. Potency, µM, inactives show max response, negative = inhibition, hits mostly inhibitors. 0.93% of 400,000 active; note: % is set by controls: 0 for no effect and ±100 for the full control effect
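Signal is fluorescence polarization, reporting how far test compounds block the interaction of VDR with the SRC2-3 coregulator peptide after a 2 h room-temperature incubation.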
HP1b chromo inh: HTS for Inhibitors of HP1-beta Chromodomain Interactions with Methylated Histone Tails; Chromobox protein homolog 1 (Homo sapiens), P83916; AlphaScreen HP1-beta / biotin-H3K9me3 peptide binding; Potency, µM (series often up to 114 µM), inactives show at the highest dose activity change, negative = inhibition, most hits filed as inhibitors; 0.56% of 390,000 active; AID 540317, 2011; note: nearly all actives have a fitted effect of over 70% in size
Target sequence (P83916 whole entry, looked up): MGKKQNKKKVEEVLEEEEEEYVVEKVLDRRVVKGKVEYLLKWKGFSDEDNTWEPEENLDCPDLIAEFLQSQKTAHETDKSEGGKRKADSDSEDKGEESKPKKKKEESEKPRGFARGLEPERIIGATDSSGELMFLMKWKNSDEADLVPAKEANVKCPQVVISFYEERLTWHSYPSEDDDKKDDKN
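HP1-beta protein (50 nM final) preincubated 30 min at room temperature with biotinylated H3(1-18)K9me3 peptide (50 nM) in PBS pH 7.4, 0.01% Tween-20, then compound added for 30 min. AlphaScreen streptavidin donor/nickel chelate acceptor beads (10 ug/mL final), 30 min dark, luminescence read.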
JMJD2A Tudor: qHTS Assay for Inhibitors of JMJD2A-Tudor Domain | 4.4% of 390,000 active | AID 504339, 2011 | AlphaScreen JMJD2A-Tudor / H3K4me3 peptide binding | Potency, µM (titrated, usually from 114 µM), for the others: top-dose activity change, negative = inhibition, most hits filed as inhibitors | Lysine-specific demethylase 4A (Homo sapiens), O75164; note: % is set by controls: 0 for no effect and ±100 for the full control effect; nearly all actives have a fitted effect of over 50% in size
PLK1 PBD block: qHTS for Inhibitors of PLK1-PDB (polo-like kinase 1 - polo-box domain): Primary Screen; Potency, µM, inactives show max response, negative = inhibition, actives largely listed as inhibitors; Serine/threonine-protein kinase PLK1 (Homo sapiens), P53350; 2.8% of 360,000 active; Plk1 PBD binding of FITC phosphopeptide, fluorescence polarization; note: series mostly up to about 57 µM; % is set by controls: 0 for no effect and ±100 for the full control effect; nearly all actives have a fitted effect of over 65% in size
G9a inh: qHTS Assay for Inhibitors of Histone Lysine Methyltransferase G9a; Histone-lysine N-methyltransferase EHMT2 (Homo sapiens), Q96KQ7; G9a H3K9 monomethylation, AlphaScreen, 2 h; Potency, µM (series often up to 102 µM), inactives show at the highest dose activity, negative = inhibition, usual class: inhibitors; 8.8% of 350,000 active; AID 504332, 2011; note: % is set by controls: 0 for no effect and ±100 for the full control effect; nearly all actives have a fitted effect of over 75% in size
Target sequence (Q96KQ7 913-1193 limits assumed): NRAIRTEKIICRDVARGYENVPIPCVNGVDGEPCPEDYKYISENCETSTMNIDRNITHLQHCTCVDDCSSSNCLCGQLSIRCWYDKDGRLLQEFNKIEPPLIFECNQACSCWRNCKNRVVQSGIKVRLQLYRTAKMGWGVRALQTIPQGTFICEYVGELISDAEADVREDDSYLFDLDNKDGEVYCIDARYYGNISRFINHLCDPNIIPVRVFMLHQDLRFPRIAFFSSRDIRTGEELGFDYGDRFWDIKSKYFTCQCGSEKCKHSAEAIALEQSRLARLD
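G9a (20 nM) was preincubated 15 min with compound, then reacted 2 h at room temperature with 500 nM biotin-H3K9 peptide and 20 µM SAM. Monomethyl-H3K9 detected by AlphaScreen using anti-H3K9me1 antibody.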
An asterisk follows results filed as active; ? = inconclusive; . = no result shown; ! = not confirmed by another sample; [ ] = remark or other dose. Calls come from the whole dose curve; as a rule, active = well fitted curve in the direction sought with a large enough effect; inconclusive = small, poorly fitted or top-dose-only effect, or another doubt; inactive = no such curve, though single readings can be large; an effect the other way counts as inactive or inconclusive. Potency is the fitted concentration of half-maximal effect.

SMILES | BAZ2B inh | VDR inh | HP1b chromo inh | JMJD2A Tudor | PLK1 PBD block | G9a inh
CNCCCOc1cccc(OC(C)C)c1 | 50µM* | 5% | ? | 1.6µM* | -2% | 13µM*
CC(C)(C)c1ccc(OCCCNCc2ccccc2)cc1 | ? | -1% | ? | 3.5µM* | 3% | 10µM*
COc1cc(OC)c(NC(=O)CCCn2nc(C)c3sc4ccccc4c3c2=O)cc1Cl | ? | 0% | -14% | ? | . | 14µM*
Cn1cccc1C(=S)N=P(C1CCCCC1)(N1CCOCC1)N1CCOCC1 | -28% | -3% | ? | 35µM* | -30% | 8.9µM*
Cc1ccc(C(=O)Nc2nc3c(s2)CCCC3)o1 | -35% | -5% | 12% | -33% | -10% | 56µM*
Cn1cnnc1SCC(=O)N1CCN(C(=O)c2ccco2)CC1 | -32% | -23% | 25% | -8% | -6% | 35µM*
CC1=NN(c2ccc(Cl)cc2)C(=O)C1C(c1cccc(O)c1)c1c(C)[nH]n(-c2ccc(Cl)cc2)c1=O (stereo not drawn) | 45µM* | 79µM* | ? | 56µM* | 5.3µM* | ?
O=C(CN1C(=O)C2C3CC(C(Br)C3Br)C2C1=O)OCC(=O)c1cccc([N+](=O)[O-])c1 (stereo not drawn) | . | -23% | -13% | -1% | 21µM* | 0%
CN1CCN(c2ccc(NC(=S)NC(=O)c3cccc4ccccc34)cc2)CC1 | 35µM* | -19% | ? | ? | -15% | 22µM*
C[C@H]1CN(c2ccc(Br)cc2)C(=O)[C@@H]1CC(=O)Nc1ccccc1 | . | . | . | . | -7% | .
COc1ccc(Br)cc1/C=c1\sc2nc(-c3ccco3)nn2c1=O | 16µM* | -16% | -25% | 45µM* | ? | ?
Cn1c(=O)[nH]c(=O)c2c1nc(SCCO)n2CC(O)COc1ccccc1 (stereo not drawn) | -26% | -7% | ? | -21% | 24µM* | 16µM*
COc1ccc(SCC(Cc2ccccc2)N2CCN(CCc3ccccc3)CCC2=O)cc1 (stereo not drawn) | . | -3% | 17% | ? | . | .
O=C1Nc2ccc(Br)cc2/C1=N\N=C\C1=C(N2CCOCC2)C(=C/c2ccccc2)/CC1 | . | -5% | 5µM* | 3.2µM* | -9% | .
O=C1CCCCC1c1cccc2ccccc12 (stereo not drawn) | 1% | -17% | 37% | -5% | -13% | 4%[59 µM]
Cc1ccc2c(c1)C(=O)C1(O)CCN(c3ccccc3)C1=N2 (stereo not drawn) | . | -5% | . | . | . | 15%[59 µM]
Cc1ccc(S(=O)(=O)/N=S(/c2ccccc2)C(C)C)cc1 (stereo not drawn) | -2% | -20% | ? | -32% | 11µM* | 4.5µM*
Cc1cccc(Nc2cc(=O)n(C)c(=O)[nH]2)c1 | -4% | -11% | 11% | -4% | 4% | .
Cc1cc(F)ccc1S(=O)(=O)Nc1ccc(O)c(Sc2ncn[nH]2)c1 | -1% | -3% | -6% | -29% | -24% | 40µM*
CC(C)C[C@@H](CC(=O)N[C@@H](CCC(=O)O)CC(=O)O)NC(=O)[C@@H]1CNCC[C@H]1NC(=O)C[C@H](CCCN)NC(=O)C[C@H](CO)NC(=O)[C@@H]1CCCC[C@H]1N | . | 0% | . | . | . | .
N=C1c2c(cc(=O)n3c2[nH]c2ccccc23)CN1CCN1CCOCC1 | . | 1% | 10% | -17% | 0% | 35µM*
CC1(C)CO[C@H](CC(=O)O)CN1 | . | 12% | . | . | . | .
Cn1c2c(c(=O)n(C)c1=O)CN(Cc1ccccc1)CN2 | . | . | . | . | 1% | .
Cc1nc2ccc(S(=O)(=O)NC(C(=O)N3CCN(c4cccc(Cl)c4)CC3)C(C)C)cc2s1 (stereo not drawn) | -18% | -14% | 40% | -18% | . | -26%[59 µM]
COc1ccc(NC(=O)c2ccc([N+](=O)[O-])cc2[N+](=O)[O-])c(OC)c1 | -5% | -8% | 33% | -9% | 2% | 3%
COc1ccccc1-n1c(-c2ccccc2)n[nH]c1=S | -24% | 2% | 12% | 2.8µM* | -6% | .
